Bioassay records as filed in PubChem.
In the library only some 1.8% were active in any assay of this set; here they are far more common.
ERp5 inh = blocks human ERp5 reductase activity on insulin | ERp5 insulin aggregation, absorbance 650 nm, 90 min | inhibition, % at 9.99 µM | hit rate 0.05% among 350,000;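 active means mean replicate inhibition above about 25%, with every replicate also reaching it, limit read from the data, passing the limit was not always enough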
Target sequence (Q15084 whole entry, looked up): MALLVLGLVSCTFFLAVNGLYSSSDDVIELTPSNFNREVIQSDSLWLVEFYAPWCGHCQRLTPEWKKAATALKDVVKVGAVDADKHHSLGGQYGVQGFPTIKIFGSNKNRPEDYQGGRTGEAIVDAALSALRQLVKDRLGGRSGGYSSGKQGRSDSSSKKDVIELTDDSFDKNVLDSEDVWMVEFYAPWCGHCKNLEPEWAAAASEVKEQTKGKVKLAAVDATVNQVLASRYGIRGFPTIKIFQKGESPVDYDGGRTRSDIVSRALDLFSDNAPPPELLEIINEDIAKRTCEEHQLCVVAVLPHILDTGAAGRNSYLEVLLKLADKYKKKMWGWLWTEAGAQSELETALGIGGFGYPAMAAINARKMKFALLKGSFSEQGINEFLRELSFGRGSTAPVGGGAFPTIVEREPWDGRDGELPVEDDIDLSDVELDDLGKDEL
MLL AF4-AF9 inh = MLL-AF4/AF9 protein interaction inhibition | P42568 | AlphaScreen, biotin-AF4 peptide binding to FLAG-AF9 | inhibition, % at 10 µM | hit rate 0.47% among 350,000;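 active means every replicate reaching a set inhibition limit, whatever the replicate mean, cut at about 25% in these data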;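 further: 0% = plate neutral control median and 100% = total signal loss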
DENV2 CPE = inhibitors of DENV2 cytopathic effect. DENV2-infected cells, cytopathic effect rescue, plate reader. CPE inhibition, % at 9.99 µM. hit rate 1.7% among 350,000. AID 651640; in the data active means CPE inhibition above about 20%, passing the limit was not always enough; tested in BHK-21 cells;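 further: 0% = median of neutral control wells and 100% = median of positive control wells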
ERAP1 HTS inh = ERAP1 (human) enzyme inhibition; Q9NZ08; recombinant ERAP1, Leu-AMC fluorescence, 60 min; inhibition, % at 10.7 µM; hit rate 0.15% among 340,000; AID 652197;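 active means mean replicate inhibition of at least 30%, or all replicates individually reaching that 30% level; inactive means mean below 30% and not every replicate reaching it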;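 further: 0% = neutral control wells and 100% = L-leucinethiol positive control wells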
PDI inh = inhibitors of human protein disulfide isomerase. P07237. PDI insulin aggregation turbidity, A650, 90 min. inhibition, % at 10 µM. hit rate 0.052% among 350,000. AID 588391;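 active means mean inhibition across replicates of 30% or more, whatever share of single replicates reach that level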
The depositor's hits bear a star; ? = inconclusive; nt = no result given; ! = not confirmed by another sample.

SMILES | ERp5 inh | MLL AF4-AF9 inh | DENV2 CPE | ERAP1 HTS inh | PDI inh
COc1ccc(-c2cnc3c(NC(C)=O)cc(-c4cccc(NS(C)(=O)=O)c4)cn23)cc1OC | 5 | 1 | 8 | 4 | 5
CCCNC(=O)OC1CC2CC1[C@H]1CCCCN1C2=O (some centres not stated) | -4 | -1 | 29* | -1 | nt
COc1ccc(NC(=O)N(C)C[C@@H]2Oc3ccc(NC(=O)Nc4cccc5ccccc45)cc3C(=O)N([C@@H](C)CO)C[C@H]2C)cc1 | -2 | 1 | nt | 1 | nt
CC1(C(=O)NS(=O)(=O)Cc2ccccc2)CCN1C(=O)C/C=C/c1ccccc1 (configuration not stated) | 0 | -2 | 8 | 0 | 11
CN1c2ccccc2N(C)C1(C)c1ccccc1 | -13 | 49* | 7 | 4 | 2
C[C@@H]1CCCCO[C@H](CN(C)C(=O)c2ccccc2)[C@H](C)CN([C@@H](C)CO)C(=O)c2cc(NC(=O)CCCCCC(=O)Nc3ccccc3N)ccc2O1 | 4 | 4 | 20* | -1 | nt
COc1ccccc1Cn1c(=S)[nH]c2cc(C(=O)N3CCN(c4ccccc4OC)CC3)ccc2c1=O | -16 | -2 | 9 | -1 | -11
C[N+]1(CC2COC3(CCCCC3)O2)CCCC1 (configuration not stated) | 0 | -7 | -21 | 81* | 14
O=S(=O)(Nc1cccc(-n2cnnn2)c1)c1ccccc1 | 11 | 0 | 6 | -1 | 8
CCc1ccc(/C=C2\SC(=S)N(CCCC(=O)N3CCN(C)CC3)C2=O)cc1 | -13 | 33* | -5 | 8 | 8
C/C=C/c1ccc2c(c1)O[C@H](CN(C)CC1CCCC1)[C@@H](C)CN([C@H](C)CO)S2(=O)=O | -1 | 7 | -4 | -7 | nt
COc1ccc(-c2nnc3ccc(SCC(N)=O)nn23)cc1OC | nt | nt | nt | nt | -11
O=C(NC1CCCCC1)N1CC(=O)N2[C@H](CO)[C@H](c3ccc(/C=C/c4ccccc4)cc3)[C@@H]2C1 | 5 | 9 | -7 | 0 | nt
COc1ccc2c3c(n(C)c2c1)[C@@H](CO)N(C(=O)C1CC1)CC31CN(Cc2ccccc2OC)C1 | 0 | 24 | -1 | 1 | nt
CC(C)CC#Cc1ccc2c(c1)O[C@H](CN(C)C(=O)c1cccc(F)c1)[C@@H](C)CN([C@@H](C)CO)S2(=O)=O | -2 | 4 | 24* | -2 | nt
CN(C)CC(=O)N1CC2(C1)[C@@H](c1ccccc1)[C@@H](CO)N2C(=O)C1CCC1 | 0 | -2 | -7 | -2 | nt
O=C(Nc1ccc(F)cc1)N[C@@H]1CC[C@@H](CC(=O)N2CCCCC2)O[C@H]1CO | -1 | -13 | ? | 1 | nt
C[C@@H]1CCCCO[C@H](CN(C)S(=O)(=O)c2ccccc2)[C@@H](C)CN([C@@H](C)CO)C(=O)c2cc(NC(=O)c3ccncc3)ccc2O1 | 0 | 1 | 83* | 1 | nt
COc1ccc(S(=O)(=O)N(C)C[C@@H]2Oc3ncc(-c4ccncc4)cc3C(=O)N([C@H](C)CO)C[C@H]2C)cc1 | 3 | -3 | -1 | 10 | nt
C[C@@H]1CN([C@H](C)CO)C(=O)c2cc(NC(=O)Nc3ccc(C(F)(F)F)cc3)ccc2O[C@@H](C)CCCCO[C@@H]1CN(C)C(=O)Nc1cccc2ccccc12 | 12 | -2 | -8 | -2 | nt
COc1ccc(NC(=O)Nc2ccc3c(c2)CC(=O)N([C@@H](C)CO)C[C@H](C)[C@H](CN(C)C)O3)cc1 | 2 | 2 | 15 | 1 | nt
O=C(CC1CC1)N1CC(=O)N2[C@H](C1)[C@@H](c1ccc(C#Cc3ccccc3)cc1)[C@@H]2CO | 10 | -5 | 1 | 0 | nt
CCCN1C[C@H](C)[C@@H](OC)CN(C)C(=O)c2cc(NC(=O)c3ccc(F)cc3)ccc2OC[C@H]1C | 6 | 1 | 47* | 0 | nt
CC(C)(C)[Si](C)(C)OC[C@@H]1[C@H]2c3ccccc3O[C@]1(C)NC(=S)N2C(=O)c1ccccc1 | 5 | 1 | -2 | -2 | nt
NC(=O)c1cc2cc(Cl)ccc2oc1=Nc1cccc(C(F)(F)F)c1 | 3 | 3 | 66* | -3 | 4
SMILES | ERp5 inh | MLL AF4-AF9 inh | DENV2 CPE | ERAP1 HTS inh | PDI inh
COC(=O)CN(c1cc(Cl)ccc1OC)S(=O)(=O)c1ccc(OC)c(OC)c1 | 8 | 1 | 61* | -1 | 0
COc1ccccc1NC(=O)N1CC[C@H]2[C@@H]1c1cc(C#Cc3ccc(F)cc3)ccc1N(C)[C@H]2CO | -2 | -5 | 34* | 0 | nt
C[C@@H]1CN([C@@H](C)CO)C(=O)c2cc(C3=CCCCC3)cnc2O[C@H]1CN(C)C(=O)Nc1cccc(F)c1 | -7 | -1 | 30*! | 3 | -2
CC(C)NC(=O)N(C)C[C@H]1OCCCC[C@H](C)Oc2ccc(NC(=O)c3ccncc3)cc2C(=O)N([C@H](C)CO)C[C@@H]1C | 1 | -14 | -1 | -2 | nt
OC(COc1ccc(Cl)cc1Cl)Cn1ccnc1 (configuration not stated) | 0 | 1 | 42* | 1 | 1
O=C1c2ccccc2-c2onc3c(N4CCN(CCO)CC4)cc(N4CCN(C(=O)c5ccco5)CC4)c1c23 | 7 | 76* | -7 | 3 | -9
C[C@H](CO)N1C[C@H](C)[C@@H](CN(C)C(=O)Nc2ccc3c(c2)OCO3)Oc2c(NS(=O)(=O)c3ccccc3)cccc2C1=O | -2 | 0 | 28*! | -1 | -2
Brc1ccc(-c2ccccc2)cc1 | -6 | nt | 62* | 2 | nt
C=CCN1CCc2cc(O)c(O)cc2C(c2ccccc2)C1 (configuration not stated) | 0 | 5 | 2 | -2 | -2
Cc1ccc(S(=O)(=O)N2CCN(C(=O)COC(=O)Cc3ccc(F)cc3)CC2)c(C)c1 | 4 | 3 | 0 | 1 | 5
CCc1cc(=O)oc2c(CN3CCN(C)CC3)c(O)ccc12 | 3 | 1 | 3 | 36* | 1
CCS(=O)(=O)N1CCCCN2[C@H](CO)[C@@H](c3ccc(-c4ccc(C#N)cc4)cc3)[C@@H]2C1 | -4 | 5 | 65* | 0 | nt
CO[C@@H]1CN(C)C(=O)c2ccc(NC(=O)C3CC3)cc2OC[C@@H](C)N(C(=O)CN(C)C)C[C@@H]1C | 1 | -1 | -2 | 1 | nt
COc1ccc(CNC(=O)Nc2ccc3c(c2)c(=O)n(C)n3Cc2cc(C)cc(C)c2)cc1 | 0 | -14 | 32* | 2 | -10
COCCn1c(SCC(=O)Nc2ccc3c(c2)OCCO3)nnc1C(C)C | 0 | 0 | 22* | -3 | -3
O=C(CN1CCOCC1)N1CCCCN2[C@H](CO)[C@@H](c3ccc(C#Cc4ccccc4)cc3)[C@@H]2C1 | -2 | -6 | 14 | -2 | nt
CN1CCN(C(=O)C[C@H]2CC[C@@H]3[C@H](COC[C@@H](O)CN3Cc3ccc(Oc4ccccc4)cc3)O2)CC1 | -1 | 2 | -9 | 2 | nt
